The results in this text go back to PubChem BioAssay (NCI).

The structures appear in SMILES notation. About 83,000 compounds went through this panel and 20% of them were active in at least one assay; those are over-represented in the sample as a whole.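 Compound tested at a single concentration for 48 hours in 96-well plates; a percent growth value below 10 was scored as active.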 A number with no mark means an inactive call. Calls of active or inactive are those of the source.

Test in all cases: NCI-60 one-dose screen, 48 h (100 = growth as untreated, 0 = no growth, -100 = all killed)
What all share (details): 10 µM

In assay [1] the test system is OVCAR-8 ovarian.
For assay [2], the system named is OVCAR-5 ovarian.
The test system of assay [3] is SK-OV-3 ovarian.
Assay [4] deals with IGROV1 ovarian.
In assay [5] the test system is OVCAR-3 ovarian.
Assay [6] deals with HS 578T breast.
For assay [7], the system named is NCI/ADR-RES ovarian.
For assay [8], the system named is T-47D breast.
Assay [9] deals with OVCAR-4 ovarian.

Consider `Nc1ccc2c(c1)Cc1cc(N)c(Br)cc1-2`, for which the growth is 102% in [1]; 113% in [2]; 101% in assay [3]; 116% in [4]; 115% in [5]; 76.7% in assay [6]. Further, the growth was 90.2% in [7] and 78.5% in assay [8].
Take `CCn1cc(C(=O)O)c(=O)c2cnc(N3CCCC3)nc21`: the growth was 101% in assay [1]; 103% in assay [2]; 105% in [9]; 108% in assay [3]; 103% in assay [4]; 119% in assay [5]. Further, the growth in assay [6] is 99.9%; in assay [7], 102%; in assay [8], 99.1%.
Turning to `OCC1OC(n2cnc3c(N/N=C\c4ccccn4)ncnc32)C(O)C1O` (centres undefined), the growth is 23.2% in [1]; 43.3% in assay [2]; 21.6% in assay [9]; 11.7% in [3]; -6.53% (active) in assay [4]; 24.3% in assay [5]. Besides, the growth was 14.5% in assay [6] and 25.4% in assay [8].
On to `CS(=O)(=O)Nc1cccc(-c2cc(-c3ccccc3Cl)c(C#N)c(N)n2)c1`, for which the growth in assay [1] is 44%; in assay [2], 56.3%; in assay [9], 47.1%; in assay [4], 51.4%; in assay [5], -29.3% (active); in [6], -1.53% (active). Further, in [8], the growth is 36.9%.
Consider `O=C(/C=C/c1cc2ccccc2[nH]c1=O)c1ccc2c(c1)OCO2`, for which the growth in assay [1] is 96.1%; in [2] it was 104%; in [9], 88%; in assay [3] it was 102%; in assay [4] it was 92.5%; in [5], 102%. The values for the growth in [6] and in assay [8] were 93.8% and 72.2%, respectively.
In the case of `COc1cccc(-c2cc(-c3cccc(NS(C)(=O)=O)c3)nc(N)c2C#N)c1O`, the growth in assay [1] was 42.4%; in [2], 84.1%; in [9] it was 52.8%; in [3] it was 27.2%; in assay [4], 91.2%; in assay [5], -16% (active). Further, the growth in [6] is 52.8%; in assay [8], 52%.
Take `Nc1ncn([C@@H]2O[C@H](CO)[C@@H](O)[C@H]2O)c(=O)n1`: the growth was 22.4% in assay [1]; 56.8% in assay [2]; 34.1% in assay [9]; 17.4% in assay [3]; 18.5% in assay [4]; 22.7% in assay [5]. Besides, the values for the growth in assay [6], in assay [7] and in [8] were 23.7%, 29.1% and 26.6%, respectively.
As to `Cc1cs/c(=N\NC(=O)c2cc(-c3cc4ccccc4o3)nn2-c2ccccc2)n1-c1ccccc1`, the growth in assay [1] was 90.8%; in assay [2], 107%; in assay [9], 82.1%; in assay [3], 91.2%; in assay [4], 2.32% (active); in assay [5], 67%. The growth in assay [6] was 49.7%; in assay [7] it was 87.1%; in assay [8], 69.6%.
With `c1ccc(CO[C@H]2CO[C@H]3[C@@H]2OC[C@H]3OCc2ccccc2)cc1`, the growth in [1] was 107%; in [2] it was 99.6%; in assay [9], 111%; in [3] it was 96%; in [4], 92.3%; in assay [5], 111%. Further, the results for the growth in assay [6], in assay [7] and in assay [8] were 109%, 106% and 93.7%, respectively.
Regarding `COc1ccc(OC)c(/C=C/c2nc(SC)n(-c3ccc(Cl)cc3)n2)c1`, the growth was 78.5% in [1]; 112% in assay [2]; 70% in [9]; 83.8% in [3]; 61.8% in [4]; 91.2% in assay [6]. In addition, the growth in assay [8] is 42.8%.
As for `O=C1CC[C@@H]2CCCC[C@@H]2C1`, the growth was 109% in assay [1]; 101% in [2]; 99.4% in [3]; 105% in assay [4]; 132% in assay [5]; 110% in [6]. Besides, the figures for the growth in assay [7] and in [8] were 110% and 93.5%, respectively.
As to `O=[N+]([O-])c1ccc(N/N=C/c2cccc3ccccc23)nc1`, the growth in assay [1] was 104%; in assay [2], 96.7%; in [9], 90.4%; in assay [3], 105%; in [4] it was 89.8%; in assay [5], 122%. Moreover, the growth in assay [6] was 108%; in assay [7], 107%; in [8] it was 75.4%.
Consider `ClCC#CCSc1ncnc2c1ncn2CC#CCCl`, for which the growth in assay [1] was 24.4%; in assay [2], 14.1%; in assay [9], 34.3%; in assay [3], 45.7%; in assay [4], 30.7%; in assay [5], -27.5% (active). Also, the growth in assay [6] was 107%; in assay [8], -23.1% (active).
For the compound `O=c1c2ccccc2nc(SCCN2CCCCC2)n1CCc1ccccc1`, the growth in assay [1] was 95.9%; in assay [2], 88.7%; in [9] it was 86.7%; in [3] it was 92.6%; in [4], 78.7%; in [5], 94.1%. The growth was 93.9% in assay [6] and 65.5% in [8].
Take `O=C1/C(=C/c2ccc(Cl)cc2)SC(=Nc2ccc(Cl)cc2)N1Cc1nc2ccccc2[nH]1`: the growth in assay [1] is 66.9%; in assay [2], 107%; in [3] it was 97.6%; in assay [5], 81.6%; in [6], 114%; in [8], 78.1%.
Take `CN(C)c1ccc(-c2cc(-c3cccc(NS(C)(=O)=O)c3)nc(N)c2C#N)cc1`: the growth in assay [1] is 30%; in assay [2], 52%; in [9] it was 45.7%; in assay [3] it was 15.1%; in assay [4] it was 80.4%; in assay [5] it was -48.2% (active). The results for the growth in [6] and in assay [8] were 15.3% and 80.4%, respectively.
